Laboratory results published in PubChem BioAssay (EPA / NIEHS).
Calls of active or inactive are those of the source. The calls were made as follows: active = hit-call score of the fitted dose curve at least 0.9, where 1 is the maximum; inactive = score below 0.9.

Assay: Tanguay_ZF_120hpf_CRAN: Oregon State University Tanguay Lab 120 Hour Post-fertilization zebrafish Assay for Craniofacial Malformation (AID 2284397)
Method: Tanguay_ZF_120hpf is a whole embryo, multiplexed endpoint assay using zebrafish larvae exposed for 120 hours post fertilization on a 96-well plate.Tanguay_ZF_120hpf_CRAN is one of one assay component(s) measured or calculated from the Tanguay_ZF_120hpf assay. It is designed to make measurements of zebrafish development as detected with brightfield microscopy of developing zebrafish embryos.Data from the assay component Tanguay_ZF_120hpf_CRAN was analyzed into 1 assay endpoints. This assay endpoint, Tanguay_ZF_120hpf_CRAN, was analyzed in the positive analysis fitting direction relative to DMSO as the negative control and baseline of activity. Using a type of morphology reporter, gain-of-signal activity can be used to understand changes in developmentals as they relate to the whole embryo. To generalize the intended target to other relatable targets, this assay endpoint is annotated to the zebrafish development intended target family, where the subfamily is craniofacial morphogenesis.
Zebrafish husbandry: Tropical 5D wild-type adult zebrafish were housed in at an approximate density of 1000 per 100 gallon tank at the Sinnhuber Aquatic Research Laboratory, Oregon State University, Corvallis, OR. Each tank was kept at standard laboratory conditions of 28C on a 14-h light/10-h dark photoperiod in fish water consisting of reverse osmosis water supplemented with a commercially available salt (Instant Ocean). Spawning funnels were placed into the tanks the night prior, and embryos were collected and staged. To increase bioavailability, the chorion was enzymatically removed using pronase (63.6mg/ml, >/= 3.5U/mg, Sigma-Aldrich: P5147) at 4 hours post fertilization (hpf) using a custom automated dechorionator.Chemical exposures: Six hpf dechorionated embryos were placed 1 embryo per well in a 96-well plate prefilled with 90 ul of EM using automated embryo placement systems (AEPS). Ten microliters of each row of dilution plate 2 was added to 2 exposure plates. The final DMSO concentration used was 0.64% (vol/vol). Thirty-two embryos were also exposed to 5uM trimethyltin chloride (positive control). Plates were sealed to prevent evaporation and foil covered to reduce light exposure and kept in a 28C incubator. Embryos were statically exposed until 120 hpf. At 24 hpf, embryos were assessed for photomotor response using a custom photomotor response analysis tool (PRAT) and for developmental toxicity endpoints (MO24: mortality at 24 hpf, DP: developmental progression, SM: spontaneous movement, and NC: notochord distortion). At 120 hpf, locomotor activity was measured using Viewpoint Zebralab and assessed for 13 endpoints. Zebrafish acquisition and analysis program (ZAAP), a custom program designed to inventory, acquire, and manage zebrafish data, was used to collect developmental endpoints as either present or absent (i.e., binary responses were recorded). If mortality occurred for an embryo (at either 24 or 120 hpf), the non-mortality endpoints were not measured.

| Compound | outcome | AC50 |
| --- | --- | --- |
| OCCCC(F)(F)C(F)(F)C(F)(F)C(F)(F)C(F)(F)C(F)(F)C(F)(F)F | inactive | – |
| FC(F)(F)C(F)(F)CNCC(F)(F)C(F)(F)F | inactive | – |
| C=C(C)C(=O)OCC(F)(F)C(F)(F)C(F)(F)F | inactive | – |
| COC(=O)CCC(F)(F)C(F)(F)C(F)(F)C(F)(F)F | inactive | – |
| C=C(C)C(=O)OCCC(F)(F)C(F)(F)C(F)(F)C(F)(F)C(F)(C(F)(F)F)C(F)(F)F | inactive | – |
| O=C(O)C=C(C(F)(F)F)C(F)(F)F | inactive | – |
| O=C(O)C(F)(F)C(F)(F)C(F)(F)C(F)(F)C(F)(F)C(F)(F)C(F)(F)C(F)(F)Cl | – | 37.2 µM (active) |
| FC(F)(F)C(F)(F)C(F)(F)C(F)(F)C(F)(F)C(F)(F)C(F)(F)Br | inactive | – |
| OCC(F)(F)C(F)(F)C(F)(F)C(F)(F)C(F)(F)C(F)F | inactive | – |
| C=CC(F)(F)C(F)(F)C(F)(F)C(F)(F)C(F)(F)C(F)(F)C(F)(F)C(F)(F)F | inactive | – |
| FC(F)(F)C(F)(F)C(F)(F)C(F)(F)C(F)(F)C(F)(F)C(F)(F)C(F)(F)F | inactive | – |
| OCCCC(F)(F)C(F)(F)C(F)(F)F | inactive | – |
| C=C(C)C(=O)OCC(F)(F)C(F)(F)C(F)(F)C(F)(F)C(F)(F)C(F)(F)C(F)(F)F | inactive | – |
| O=C(O)C(F)(F)C(F)(F)C(F)(F)C(F)(F)C(F)(F)C(F)(F)C(F)(F)C(F)(F)C(F)(F)C(F)F | inactive | – |
| O=C(O)C(F)(F)C(F)(F)C(F)F | inactive | – |
| C=CC(=O)OCC(F)(F)C(F)(F)C(F)(F)C(F)(F)C(F)(F)C(F)(F)C(F)(F)F | inactive | – |
| O=C(O)C(F)(F)C(F)(F)C(F)(F)F | inactive | – |
| OCC(F)(F)C(F)(F)C(F)(F)C(F)F | inactive | – |
| O=C(O)C(F)(F)C(F)(F)C(F)(F)C(F)(F)F | inactive | – |
| O=S(=O)(OCC(F)F)C(F)(F)F | inactive | – |

| Compound | outcome | AC50 |
| --- | --- | --- |
| CCO[Si](CCC(F)(F)C(F)(F)C(F)(F)C(F)(F)C(F)(F)C(F)(F)F)(OCC)OCC | inactive | – |
| FC(F)(F)C(F)(F)C(F)(F)N(C(F)(F)C(F)(F)C(F)(F)F)C(F)(F)C(F)(F)C(F)(F)F | inactive | – |
| FC(F)(F)C(F)(F)C(F)(F)C(F)(F)C(F)(F)C(F)(F)CC1CO1 (stereo not given) | inactive | – |
| N=C(N)C(F)(F)C(F)(F)C(F)(F)C(F)(F)C(F)(F)C(F)(F)C(F)(F)F | inactive | – |
| O=C(O)C(F)(OC(F)(F)C(F)(OC(F)(F)C(F)(OC(F)(F)C(F)(F)C(F)(F)F)C(F)(F)F)C(F)(F)F)C(F)(F)F (stereo not given) | inactive | – |
| FC(F)(F)C(F)(F)C(F)(F)C(F)(F)C(F)(F)C(F)(F)C(F)(F)I | inactive | – |
| C=CC(=O)OCC(F)(F)C(F)(F)C(F)(F)C(F)(F)COC(=O)C=C | inactive | – |
| OCC(F)(F)C(F)(F)C(F)(F)C(F)(F)C(F)(F)C(F)(F)F | inactive | – |
| CC(C)(C)C(=O)CC(=O)C(F)(F)C(F)(F)C(F)(F)F | inactive | – |
| O=C(O)C(F)(F)C(F)(F)C(F)(F)C(F)(F)C(F)(F)C(F)(F)C(F)(F)C(F)(F)C(F)(F)C(F)(F)C(F)(F)C(F)(F)C(F)(F)F | inactive | – |
| O=C(O)C(F)(F)C(F)(F)OC(F)(F)F | inactive | – |
| O=P(O)(O)OCCC(F)(F)C(F)(F)C(F)(F)C(F)(F)C(F)(F)C(F)(F)F | inactive | – |
| NC(=O)C(F)(F)C(F)(F)C(F)(F)C(F)(F)F | inactive | – |
| FC1CC(F)(F)C(F)(F)C1(F)F (stereo not given) | inactive | – |
| O=S(=O)(OCCOC(F)(F)F)C(F)(F)F | inactive | – |
| OCC(F)(F)C(F)(F)C(F)(F)F | inactive | – |
| O=C(O)C(F)(F)C(F)(F)F | inactive | – |
| O=C(O)C(F)(OC(F)(F)C(F)(OC(F)(F)C(F)(F)C(F)(F)F)C(F)(F)F)C(F)(F)F (stereo not given) | inactive | – |
| O=C(O)C(F)(F)C(F)(F)C(F)(F)C(F)(F)C(F)(F)C(F)(F)C(F)(F)C(F)(F)C(F)(F)C(F)(F)C(F)(F)C(F)(F)F | inactive | – |
| FC(F)(F)C(F)(F)C(F)(F)CI | inactive | – |
